# Data reported in the supplement of paper PMC4709259.
# Counter-ions that a name gives are not always drawn. ± gives the standard deviation.
# Legend:
# Jurkat [1] = assay: mean cell size (FSC-A) relative to DMSO control (fraction of control); higher = larger cells; conditions: 48 h
# Method in brief: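 Jurkat cells seeded at 600 cells/µl were incubated 1 h, then exposed for 48h to the Enzo Screen-Well FDA Approved Drug Library v2.0 at 25µM in 0.9% (v/v) final DMSO. Drugs that cut counts below 20% of controls were diluted 10-fold and retested, down to 25nM. Cell count and mean cell size (forward scatter area) were read on an Accuri C6 flow cytometer, relative to solvent-only controls. Plates held 6-12 controls; values are means of 3 biological replicates.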
# Jurkat [2] = assay: cell count relative to DMSO control (fraction of control); higher = more cells (less growth inhibition); conditions: 48 h
SMILES,mean cell size (Jurkat [1]),cell count (Jurkat [2])
O=C(N[C@H](CO)[C@H](O)c1ccc([N+](=O)[O-])cc1)C(Cl)Cl [Chloramphenicol] (concentration: 25 µM),0.949 ± 0.022,0.819 ± 0.078
CNC(=C[N+](=O)[O-])NCCSCc1csc(CN(C)C)n1 [Nizatidine] (concentration: 25 µM),0.976 ± 0.011,0.809 ± 0.02
CN1CC2c3ccccc3Oc3ccc(Cl)cc3C2C1 (centres undefined) [Asenapine Maleate] (concentration: 25 µM),0.938 ± 0.019,0.935 ± 0.16
CN(C)CCC(c1ccc(Br)cc1)c1ccccn1 (centres undefined) [Brompheniramine Maleate] (concentration: 25 µM),0.946 ± 0.034,1 ± 0.14
Cc1cn([C@H]2C[C@H](N=[N+]=[N-])[C@@H](CO)O2)c(=O)[nH]c1=O [Zidovudine (3'-Azido-3'-Deoxythymidine)] (concentration: 25 µM),1.03 ± 0.025,0.714 ± 0.027
C=C1/C(=C\C=C2/CCC[C@]3(C)[C@@H]([C@H](C)/C=C/[C@@H](O)C4CC4)CC[C@@H]23)C[C@@H](O)C[C@@H]1O [Calcipotriene] (concentration: 25 µM),0.933 ± 0.064,0.654 ± 0.08
CC(C)Nc1cccnc1N1CCN(C(=O)c2cc3cc(NS(C)(=O)=O)ccc3[nH]2)CC1 [Delavirdine Mesylate] (concentration: 25 µM),0.942 ± 0.036,0.887 ± 0.099
CC(=O)OCC(CCn1cnc2cnc(N)nc21)COC(C)=O [Famciclovir] (concentration: 25 µM),0.925 ± 0.053,0.465 ± 0.18
Nc1nc2c(ncn2COC(CO)CO)c(=O)[nH]1 [Ganciclovir] (concentration: 25 µM),1.022 ± 0.0079,0.51 ± 0.1
O=C(O)c1ccc(-n2nc(-c3ccccc3O)nc2-c2ccccc2O)cc1 [Deferasirox] (concentration: 2.5 µM),1.07 ± 0.021,0.636 ± 0.039
O=C(O)COCCN1CCN([C@H](c2ccccc2)c2ccc(Cl)cc2)CC1 [Levocetirizine Dihydrochloride] (concentration: 25 µM),0.961 ± 0.039,0.91 ± 0.068
Nc1ncn([C@H]2C[C@H](O)[C@@H](CO)O2)c(=O)n1 [Decitabine] (concentration: 2.5 µM),1 ± 0.018,0.363 ± 0.035
CCOC(=O)[C@H](CCc1ccccc1)N[C@@H](C)C(=O)N1[C@H](C(=O)O)C[C@@H]2CCC[C@@H]21 [Ramipril] (concentration: 25 µM),1.01 ± 0.029,0.965 ± 0.031
CC(C(=O)O)c1cccc(C(=O)c2ccccc2)c1 (centres undefined) [Ketoprofen] (concentration: 25 µM),0.929 ± 0.0063,0.722 ± 0.029
CC(=O)Oc1cc2c(s1)CCN(C(C(=O)C1CC1)c1ccccc1F)C2 (centres undefined) [Prasugrel] (concentration: 25 µM),1.06 ± 0.023,0.831 ± 0.14
S=c1[nH]cnc2nc[nH]c12 [Mercaptopurine Hydrate] (concentration: 25 µM),1.08 ± 0.047,0.792 ± 0.1
C#CCN[C@@H]1CCc2ccccc21 [Rasagiline Mesylate] (concentration: 25 µM),1.03 ± 0.024,1.01 ± 0.058
CC(=O)OCC[N+](C)(C)C [Acetylcholine Chloride] (concentration: 25 µM),0.999 ± 0.056,0.68 ± 0.19
O=C(O)c1cn(C2CC2)c2cc(N3CCNCC3)c(F)cc2c1=O [Ciprofloxacin] (concentration: 25 µM),0.9157 ± 0.008,1.04 ± 0.13
CCCCC(C)(O)C/C=C/[C@H]1[C@H](O)CC(=O)[C@@H]1CCCCCCC(=O)OC (mixture of isomers) [Misoprostol] (concentration: 25 µM),0.939 ± 0.037,0.702 ± 0.08
CC(C)[C@H](N)C(=O)OCCOCn1cnc2c(=O)nc(N)[nH]c21 [Valacyclovir·HCl] (concentration: 25 µM),0.987 ± 0.03,0.332 ± 0.065
N=C(N)NC(=O)Cc1c(Cl)cccc1Cl [Guanfacine·HCl] (concentration: 25 µM),0.956 ± 0.059,0.695 ± 0.13
CCCOc1ccc(C(=O)OCCN(CC)CC)cc1N [Proparacaine·HCl] (concentration: 25 µM),1.06 ± 0.046,1.07 ± 0.05
CO[C@H]1C[C@@H]2CC[C@@H](C)[C@@](O)(O2)C(=O)C(=O)N2CCCC[C@H]2C(=O)O[C@H]([C@H](C)C[C@@H]2CC[C@@H](OC(=O)C(C)(CO)CO)[C@H](OC)C2)CC(=O)[C@H](C)/C=C(\C)[C@@H](O)[C@@H](OC)C(=O)[C@H](C)C[C@H](C)/C=C/C=C/C=C/1C [Temsirolimus] (concentration: 25 µM),0.686 ± 0.018,0.358 ± 0.15
O=C(O)P(=O)(O)O [Foscarnet·Na (Sodium Phosphonoformate Tribasic Hexahydrate)] (concentration: 25 µM),0.936 ± 0.065,0.59 ± 0.027
CN(C)CCc1c[nH]c2ccc(CS(=O)(=O)N3CCCC3)cc12 [Almotriptan] (concentration: 25 µM),0.95 ± 0.053,0.62 ± 0.18
O=P(O)(O)C(Sc1ccc(Cl)cc1)P(=O)(O)O [Tiludronate Disodium] (concentration: 25 µM),0.961 ± 0.06,0.663 ± 0.15
